From PubChem BioAssay (NCATS) come the findings set out here.

One test relates to Tov-21-G. Put plainly: Primary qHTS to identify gynecologic anti-cancer compounds using libraries of approved drugs and bioactive compounds (AID 1345084). Also: nearly all actives have a fitted effect of over 55% in size. Also: potency is read from the fitted curve at half-maximal effect. As to activity change, negative = cytotoxicity: % is scaled to controls: 0 for no effect and ±100 for the full control effect. Particulars: Gynecologic cancer cell panel viability, ATPlite luminescence, 48 h; series mostly up to 57.5 µM. Put shortly: (§1)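 Cytotoxicity screen measuring ATP content by luciferase luminescence. Each compound is applied at five concentrations for 48 h at 37 C with 5% CO2.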

In the next test the test system is Tov112D. The test is described as above. The following applies: Gynecologic cancer cell panel viability, ATPlite luminescence, 48 h; series mostly up to 57.5 µM. The essentials:
as §1

The nature of test [1]: Drug repurposing screens with cells derived from glioblastoma tumor samples (AID 1345199). Also: nearly all actives have a fitted effect of over 40% in size. Also: potency is read from the fitted curve at half-maximal effect. As to activity, negative = cell killing: % is scaled to controls: 0 for no effect and ±100 for the full control effect. Particulars: GBM patient neurospheres viability, ATP luminescence, 48 h. The essentials:
(§2)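 Primary testing used CD133+ neurospheres from four GBM patients, seven concentrations, 48 h exposure and ATP-based viability; confirmation added three slower-growing patient lines.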

Another test deals with astro. Described as above. The following applies: viability, ATP luminescence, 48 h; series mostly up to 45.9 µM. Put shortly: as §2
Test [2] can be described thus: qHTS assay to identify inhibitors of the type 1 interferon - major histocompatibility complex class I in skeletal muscle: Counter screen cell viability and HiBit confirmation (AID 1347412). Also: potency is read from the fitted curve at half-maximal effect. As to activity change, negative = inhibition: % is scaled to controls: 0 for no effect and ±100 for the full control effect. As to all read-outs here: nearly all actives have a fitted effect of over 60% in size. Particulars: iHSKM muscle cells + IFN-b, HiBiT or CellTiter-Glo, 24 h; for activity change, negative = inhibition: at 45.9 µM (top of the series). The essentials:
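Duplicate plates, pinned identically: one read for HiBiT-tagged endogenous HLA-B luminescence, the other for ATP-content viability via CellTiter Glo. Cells were genome-engineered human myoblasts given 4 ng/ml IFN-b; compounds 12-pt, 1:3 from 46 uM final; 24 hr exposure.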

Test [3] addresses Nuclear receptor subfamily 1 group I member 2 (Rattus norvegicus) (UniProt Q9R1A7). The test can be described thus: qHTS assay for small molecule activators of the rat pregnane X receptor (rPXR) signaling pathway (AID 651751; call rule not given here; also: 0% is about no effect). The following applies: rPXR reporter cells, luciferase (One-Glo), 24 h. In general terms: In qHTS, concentration-response curves come from the screen itself.

Test [4] in a line: qHTS assay for small molecule activators of the human pregnane X receptor (PXR) signaling pathway (AID 720659; call rule not given here; also: 0% is about no effect).
Setting [5] is: at 45.9 µM (top of the series), tumour line B.
Setting [6] is: at 45.9 µM (top of the series), tumour line D.
[7] abbreviates: at 46.1 µM (top of the series), tumour line C.
[8] abbreviates: at 46 µM (top of the series), tumour line A.

Several values for one entry are separate records, joined by “and”; a condition that tells them apart may be missing. Equal values may be shown once. Records with an inconclusive call do not appear. A structure can be active in one record and inactive in another. Activity calls are given as the source filed them. Unless noted, calls follow the shape of the dose curve; as a rule, active = well fitted curve in the direction sought with a large enough effect; inconclusive = small, poorly fitted or top-dose-only effect, or another doubt; inactive = no such curve, though single readings can be large; an effect the other way counts as inactive or inconclusive.

Sequence of Nuclear receptor subfamily 1 group I member 2 (Rattus norvegicus) (Q9R1A7 whole entry, looked up): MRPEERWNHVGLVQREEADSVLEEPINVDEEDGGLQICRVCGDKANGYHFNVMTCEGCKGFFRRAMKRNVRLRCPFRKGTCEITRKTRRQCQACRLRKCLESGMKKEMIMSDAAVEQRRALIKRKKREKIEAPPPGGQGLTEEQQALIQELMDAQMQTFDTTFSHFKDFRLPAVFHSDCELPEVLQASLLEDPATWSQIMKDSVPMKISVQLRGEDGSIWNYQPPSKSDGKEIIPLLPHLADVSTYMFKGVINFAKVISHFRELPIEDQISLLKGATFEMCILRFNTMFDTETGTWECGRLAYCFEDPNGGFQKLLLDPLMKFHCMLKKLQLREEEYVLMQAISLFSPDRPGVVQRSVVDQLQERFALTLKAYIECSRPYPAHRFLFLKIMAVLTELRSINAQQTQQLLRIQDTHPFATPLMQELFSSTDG

As for `N[C@@H](C(=O)N[C@@H]1C(=O)N2C(C(=O)O)=C(Cl)CS[C@H]12)c1ccccc1`, the activity change, negative = cytotoxicity was 0.747% [at 11.6 µM] (inactive) in the test on Tov-21-G and 2.46% [at 11.6 µM] (inactive) with Tov112D. Also, the activity, negative = cell killing in test [1] (setting [5]) is -8.97% (inactive); in test [1] (setting [6]), 11.2% (inactive); in test [1] (setting [7]), 7.75% (inactive). For the same molecule, in the test on astro, the Potency result was “inactive”.

`CC(C)C[C@H](NC(=O)[C@H](CCc1ccccc1)NC(=O)CN1CCOCC1)C(=O)N[C@@H](Cc1ccccc1)C(=O)N[C@@H](CC(C)C)C(=O)[C@@]1(C)CO1`: the Potency was 0.251 µM (active) in the test with Tov-21-G, 0.708 µM (active) with Tov112D, 0.708 µM (active) in the test with astro and 0.0883 µM (active) in test [2] (HiBiT).

As for `COc1ccc2cc3[n+](cc2c1OC)CCc1cc2c(cc1-3)OCO2`, the Potency result in the test with Tov-21-G was “inactive”. Also, in test [3], the max response was 6.2% (inactive). For the same molecule, in test [4], the outcome was inactive.

Turning to `COc1cc2c(Nc3ccc(Br)cc3F)ncnc2cc1OCC1CCN(C)CC1`, the Potency result in the test with Tov-21-G is “inactive”. In addition, the Potency entry in the test with Tov112D was “inactive and 31.6 µM (active)”; in the test with astro, 14.1 µM (active).

For the molecule `C[C@@H](NCCCc1cccc(C(F)(F)F)c1)c1cccc2ccccc12`, the Potency entry with Tov-21-G and with Tov112D was “inactive” throughout. For the same molecule, the Potency in the test with astro was 22.4 µM (active). The activity change, negative = inhibition in test [2] (HiBiT) is 14% (inactive); in test [2] (Viability), -23.6% (inactive).

Consider `CN1CCCC(n2nc(Cc3ccc(Cl)cc3)c3ccccc3c2=O)CC1` (stereo not drawn), for which the activity, negative = cell killing in test [1] (setting [7]) is 4.16% (inactive). Further, the Potency is 11.2 µM (active) in test [1] (tumour line A) and 14.1 µM (active) in test [1] (tumour line D).

Regarding `COC(c1ccccc1)(c1ccccc1)[C@H](Oc1nc(C)cc(C)n1)C(=O)O`, the activity, negative = cell killing was -11% (inactive) in test [1] (setting [5]), -22.7% (inactive) in test [1] (setting [6]), -16.8% (inactive) in test [1] (setting [8]) and 2.92% (inactive) in test [1] (setting [7]).

Regarding `O=C(N[C@H](CO)[C@H](O)c1ccc([N+](=O)[O-])cc1)C(Cl)Cl`, the Potency entry in the test with Tov112D and in the test with astro was “inactive” each time. Besides, the activity, negative = cell killing is -13.1% (inactive) in test [1] (setting [5]); -46.2% (inactive) in test [1] (setting [8]); -18.2% (inactive) in test [1] (setting [7]); -17.6% (inactive) in test [1] (at 91.6 µM (top of the series), tumour line B). For the same molecule, in test [3], the max response was -5.66% (inactive) and -3.04% (inactive).

For `CCN(CC)CCn1c(=O)c(Cc2ccc(OC)cc2)nc2ccccc21`, the values for the activity, negative = cell killing in test [1] (setting [5]), in test [1] (setting [6]) and in test [1] (setting [7]) were -5.87% (inactive), -15.6% (inactive) and 14.7% (inactive), respectively. Further, the Potency in test [1] (tumour line A) was 10 µM (active). Also, the Potency result with astro is “inactive”.

Regarding `COc1ccc(-c2ccc3cc(C(=O)O)ccc3c2)cc1C12CC3CC(CC(C3)C1)C2`, the Potency entry with Tov-21-G, with Tov112D and in the test on astro was “inactive” in each case.

In the case of `CC(=O)[C@H]1CC[C@H]2[C@@H]3CC=C4C[C@@H](O)CC[C@]4(C)[C@H]3CC[C@]12C`, the Potency result in the test on Tov-21-G, with Tov112D and with astro was “inactive” each time. For the same molecule, the activity, negative = cell killing in test [1] (setting [5]) was -3.14% (inactive); in test [1] (setting [7]), 6.87% (inactive).

Turning to `CS(=O)(=O)c1ccc([C@@H](O)[C@@H](CO)NC(=O)C(Cl)Cl)cc1`, the Potency entry with Tov112D and with astro was “inactive” in each case. The activity, negative = cell killing in test [1] (at 20 µM (top of the series), tumour line C) was -12.8% (inactive); in test [1] (at 21.2 µM (top of the series), tumour line B), -9.12% (inactive); in test [1] (at 21.2 µM (top of the series), tumour line D), -24.7% (inactive); in test [1] (at 21.3 µM (top of the series), tumour line A), -19.8% (inactive).

As to `Nc1nc(N)c2nc(CNc3ccc(C(=O)NC(CCC(=O)O)C(=O)O)cc3)cnc2n1` (stereo not drawn), the max response in test [3] was -7.99% (inactive). Moreover, the outcome in test [4] was inactive.

For `CC(C)OC(=O)C(C(=O)OC(C)C)=C1SC=CS1`, the Potency result in the test on Tov-21-G, in the test with Tov112D and with astro was “inactive” each time. The activity, negative = cell killing in test [1] (setting [7]) is -18.3% (inactive). The Potency in test [1] (tumour line A) was 11.2 µM (active).

In the case of `CC(=O)Oc1ccccc1C(=O)Nc1ncc([N+](=O)[O-])s1`, the Potency result in the test with Tov-21-G and in the test on Tov112D was “inactive” each time. In addition, in test [2] (HiBiT), the Potency was 14 µM (active). Moreover, the activity change, negative = inhibition in test [2] (Viability) was -5.7% (inactive).

As for `COc1cc(NCc2ccc3nc(N)nc(N)c3c2C)cc(OC)c1OC`, the Potency in the test on Tov112D is 0.1 µM (active). Further, the activity change, negative = inhibition in test [2] (HiBiT) was -7.08% (inactive); in test [2] (Viability), -0.467% (inactive).

Turning to `Oc1c(Cl)cc(Cl)c2cccnc12`, the Potency was 28.2 µM (active) in the test on Tov-21-G, 15.8 µM (active) in test [1] (tumour line A) and 8.91 µM (active) in test [1] (tumour line B). Further, in test [1] (setting [7]), the activity, negative = cell killing was -48.9% (inactive). The activity change, negative = inhibition in test [2] (HiBiT) is -16.5% (inactive); in test [2] (Viability) it was -8.17% (inactive).

For `N[C@@H](Cc1ccc(O)c(O)c1)C(=O)O`, the activity, negative = cell killing in test [1] (setting [7]) was 28.9% (inactive). Moreover, in test [1] (tumour line A), the Potency is 12.6 µM (active). Also, the max response in test [3] was -10% (inactive). The call in test [4] was inactive.
